Assay results from PubChem BioAssay AID602382 (Sanford-Burnham Center for Chemical Genomics, 2012).
This is one part of the list. Unmarked numbers belong to inactive results. The rule behind the calls is not given here.

Experiment: spectral interference with molecular beacon fluorescence, dose response, artefact control for DNMT1 inhibitor project, biochemical, fluorescent molecular beacon (AID 602382)
Details: spectral interference counter-screen

Row | SMILES | IC50 [µM]
1 | NC(CSC(c1ccccc1)(c1ccccc1)c1ccc(-c2ccccc2)cc1)C(=O)O (stereo not given) | > 99
2 | O=C(CSc1nc2ccccc2c(=O)[nH]1)Nc1nc(-c2ccc(Br)cc2)cs1 | > 99
3 | COc1ccc(Cc2nnc(NC(=O)Cc3cccs3)s2)cc1 | > 99
4 | O=C(Oc1ccc(-c2nc(-c3ccccn3)no2)cc1)c1ccccc1 | > 99
5 | Cc1ccccc1NC(=O)CN1C(=O)N/C(=C\c2cccn2-c2cccc(C(=O)O)c2)C1=O | > 99
6 | O=C(COc1ccc(/C=N/NC(=O)c2ccc(O)cc2)cc1)Nc1ccc([N+](=O)[O-])cc1 | > 99
7 | COc1ccc(Br)cc1/C=N/Nc1ccc(S(=O)(=O)Nc2ccccc2C(=O)O)cc1[N+](=O)[O-] | > 99
8 | COc1ccc(C(=O)/C=C/c2ccc(-c3ccccc3)cc2)cc1CSCC(=O)O | > 99
9 | CCOC(=O)C(NC(=O)CC(C)C)(Nc1sc2c(c1C(N)=O)CCCC2)C(F)(F)F (stereo not given) | > 99
10 | Cc1ccc(/C=C/C(=O)Nc2ccc([N+](=O)[O-])c(NC(=O)/C=C/c3ccc(C)o3)c2)o1 | > 99
